This is a sample that favours compounds with a hit; in the whole collection about 4.7% have one here.
TGFb SMAD3 inh: blocks TGF-b signaling; HepG2 CAGA-GFP TGF-b/SMAD3 reporter, GFP fluorescence, 18 h; TGF-beta stimulated, 500 pg/mL final; hit rate 1.2% among 410,000; Potency, µM (highest dose often 46.1 µM), for inactives: at the top dose activity, negative = inhibition, most hits filed as inhibitors; AID 588855; also: potency is read from the fitted curve at half-maximal effect; % is scaled to controls: 0 for no effect and ±100 for the full control effect; nearly all actives have a fitted effect of over 65% in size
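Smad-responsive CAGA-GFP expression was quantified in HEPG2 cells exposed to compounds and 500 pg/mL final TGF-beta for 18 h at 37 degrees C; unstimulated wells defined full inhibition.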
ATXN2 expr inh: reduces ATXN2 reporter expression in HEK-293 cells | HEK-293 ATXN2-luciferase reporter, luminescence, 24 h | hit rate 0.72% among 360,000 | Potency, µM (titrated, usually from 57 µM), for inactives: at the top dose activity change, negative = inhibition, usual class: inhibitors; also: potency is read from the fitted curve at half-maximal effect; % is scaled to controls: 0 for no effect and ±100 for the full control effect; nearly all actives have a fitted effect of over 55% in size
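qHTS (up to 57 uM final) was run with 24 h compound exposure of reporter cells at 37 °C. Each well was multiplexed: SteadyGlo luminescence measured ATXN2-luciferase expression after a fluorogenic Gly-Phe-AFC viability readout (25 uM final).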
HepG2 tox-1: kills HepG2 cells in TGF-b inhibitor counter-screen | Potency, µM (highest dose often 46.1 µM), inactives show top-dose activity change, negative = cytotoxicity, hits mostly cytotoxic | AID 588856 | hit rate 0.76% among 410,000 | HepG2 CAGA-GFP viability, ATP luminescence, 18 h; also: potency is read from the fitted curve at half-maximal effect
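CellTiter-Glo luminescence gave cytotoxicity after 18 hours at 37 degrees C. The cells were HepG2 CAGA-GFP in 1% FBS DMEM, stimulated with 500 pg/mL TGF-beta after compound addition. %Activity was normalised to no-cell wells (complete cell-killing) and DMSO (no toxicity), and curves were fitted and classified.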
S2 tox: viability counter-screen for ATXN expression inhibitors. S2 cells (HEK-293 line with an ATXN2-luciferase reporter) viability, CellTiter-Fluor protease fluorescence, 24 h. Potency, µM (top dose mostly 56.7 µM), usual class: cytotoxic. hit rate 0.49% among 400,000; also: potency is read from the fitted curve at half-maximal effect; nearly all actives have a fitted effect of over 40% in size
DRD3 agonist: activates the human D3 dopamine receptor; hit rate 0.58% among 410,000; AID 652048; max activation, %; P35462; D3R DiscoveRx beta-arrestin cells, luminescence, 90 min; in the data active = max activation above about 30%; also: 0% is about no effect
Target sequence (P35462 whole entry, looked up): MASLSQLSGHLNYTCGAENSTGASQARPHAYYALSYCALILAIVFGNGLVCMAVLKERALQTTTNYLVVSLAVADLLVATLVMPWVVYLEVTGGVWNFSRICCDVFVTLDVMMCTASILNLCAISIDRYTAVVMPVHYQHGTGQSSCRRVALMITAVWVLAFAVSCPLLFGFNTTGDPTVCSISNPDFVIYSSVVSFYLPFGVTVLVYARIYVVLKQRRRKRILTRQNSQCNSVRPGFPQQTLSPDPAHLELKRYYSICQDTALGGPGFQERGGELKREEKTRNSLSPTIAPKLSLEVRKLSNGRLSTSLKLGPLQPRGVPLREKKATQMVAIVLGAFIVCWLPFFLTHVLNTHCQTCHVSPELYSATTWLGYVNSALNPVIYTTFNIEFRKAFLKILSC
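Agonist-mode cell screen: cells plated at 1500/well and incubated overnight at 37 °C, then exposed to library compounds for 90 min at 37 °C. Detection reagent was added for 30–60 min at room temperature, and luminescence was read.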
D3 antag: blocks the human D3 dopamine receptor; D3R cells, DiscoveRx beta-arrestin luminescence, antagonist mode; hits give low values; max response, negative = inhibition, %; hit rate 2.5% among 360,000; AID 652054; in the data active = max response below about -50%; inconclusive = no clear call, values can overlap the other calls; also: % is scaled to controls: 0 for no effect and ±100 for the full control effect
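Cells expressing the human receptor were seeded at 1500 cells/well, incubated overnight at 37 degrees C in 5% CO2, then exposed to library compounds with dopamine controls for 90 minutes at 37 degrees C before luminescent detection.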
TGFb CAGA inh: TGF-b pathway inhibition, cherry-pick retest; shares compounds with TGFb SMAD3 inh; hit rate 63% among 1,600; HepG2 CAGA-GFP TGF-b reporter, GFP fluorescence, 18 h; cells stimulated with TGF-beta, 500 pg/mL; Potency, µM (series often up to 46.1 µM), without a hit: at the highest dose activity, negative = inhibition, most hits filed as inhibitors; also: potency is read from the fitted curve at half-maximal effect; % is scaled to controls: 0 for no effect and ±100 for the full control effect; nearly all actives have a fitted effect of over 65% in size
HepG2 tox-2: HepG2 cytotoxicity, TGF-b inhibitor counterscreen; Potency, µM (series often up to 46.1 µM), for the others: at the highest dose activity, negative = cytotoxicity, most hits filed as inhibitors; shares compounds with TGFb SMAD3 inh; HepG2 CAGA-GFP viability, ATP luminescence, 18 h; cells stimulated with TGF-beta, 500 pg/mL; hit rate 27% among 1,600; also: potency is read from the fitted curve at half-maximal effect; % is scaled to controls: 0 for no effect and ±100 for the full control effect; nearly all actives have a fitted effect of over 70% in size
CCL64 TGFb inh: orthogonal confirmation of TGF-b inhibitors in CCL64 cells; shares compounds with TGFb SMAD3 inh; CCL64 CAGA-GFP reporter, TGF-b stimulated, GFP fluorescence, 18 h; Potency, µM (series often up to 46.1 µM), for the others: at the highest dose activity, negative = inhibition, hits mostly inhibitors; hit rate 41% among 1,600; AID 720536; also: potency is read from the fitted curve at half-maximal effect; nearly all actives have a fitted effect of over 65% in size
COP TGFb inh: blocks TGF-b signaling in HepG2 COP reporter. shares compounds with TGFb SMAD3 inh. HepG2 COP-GFP TGF-b reporter, GFP fluorescence, 18 h; cells stimulated by added recombinant TGF-beta. Potency, µM (highest dose often 46.1 µM), for the others: top-dose activity, negative = inhibition, hits mostly inhibitors. hit rate 3% among 1,600; also: potency is read from the fitted curve at half-maximal effect; nearly all actives have a fitted effect of over 70% in size
The depositor's hits bear a star; i = inactive; ? = inconclusive; / = not tested or not shown. Unless noted, calls follow the shape of the dose curve; as a rule, active = well fitted curve in the direction sought with a large enough effect; inconclusive = small, poorly fitted or top-dose-only effect, or another doubt; inactive = no such curve, though single readings can be large; an effect the other way counts as inactive or inconclusive.

SMILES	TGFb SMAD3 inh	ATXN2 expr inh	HepG2 tox-1	S2 tox	DRD3 agonist	D3 antag	TGFb CAGA inh	HepG2 tox-2	CCL64 TGFb inh	COP TGFb inh
Cn1c(=O)c2c(nc(N3CCOCC3)n2Cc2ccccc2F)n(C)c1=O	19%	1%	1%	i	2	/	/	/	/	/
COCCCNC(=O)c1ccc2c(c1)N(Cc1ccccc1)C(=O)c1ccccc1S2	-20%	/	-34%	/	-11	/	/	/	/	/
CN(C)c1ccc(NC(=O)Nc2ccc3c(c2)c(=O)n(C)n3-c2ccccc2)cc1	12%	-7%	-12%	?	-5	0	/	/	/	/
Cc1cc(C)cc(NC(=O)Cn2c(=O)n(-c3ccc(C)c(C)c3)c(=O)c3oc4ccccc4c32)c1	-12%	/	-15%	/	-5	/	/	/	/	/
Cc1ccc(-n2nc3c(=O)n(CC(=O)Nc4ccccc4F)nc(C)c3c2C)c(C)c1	/	/	-9%	/	2	/	/	/	/	/
O=C(CN1CCN(c2ccccc2)CC1)Nc1ccccc1Cl	-8%	-2%	-34%	i	6	0	/	/	/	/
CCOc1ccc(OCCOCCn2c(-c3ccc(Cl)cc3)nc3ccccc3c2=O)cc1	-9%	6%	-13%	i	5	/	/	/	/	/
Cc1ccc(NC(=O)Cn2c(/C=C/c3ccccc3)nc3ccccc32)cc1C	-1%	-20%	-29%	i	-7	-13	/	/	/	/
C/C(CC1CC(C)(C)OC1=O)=N\NC(N)=S (centres undefined)	1%	-3%	4%	i	16	-14	/	/	/	/
CC(Sc1nnc(-c2ccccc2)n1C)C(=O)NCc1ccco1 (centres undefined)	-20%	/	-12%	/	/	/	/	/	/	/
Oc1c(C(c2ccccc2Cl)N2CCCC2)ccc2cccnc12 (centres undefined)	0.45µM*	/	-64%	i	-7	-53*	?	?	?	-20%
CC(=O)N(C1=C(Cl)C(=O)c2ccccc2C1=O)C1CCCCC1	2.8µM*	?	-89%	/	-41	-85*	3.3µM*	8.2µM*	4.6µM*	10µM*
O=C(Nc1ccc(Cl)c(Cl)c1)Nc1ccc(N2CCCC2)c(S(=O)(=O)Nc2ccccc2Cl)c1	3.2µM*	?	-26%	?	7	-13	4.6µM*	7.3µM*	0.58µM*	86%
CSc1nc(=O)[nH]c2nc[nH]c12	-2%	/	-13%	/	/	/	/	/	/	/
COc1ccc(/C=C/C(=O)c2ccccc2)cc1Cn1nnc2ccccc21	8.9µM*	?	-17%	/	-3	5	6.5µM*	23µM*	23µM*	0%
CCc1nn2c(=O)cc(COC(=O)c3ccccc3NC(=O)COc3ccc(F)cc3)nc2s1	-3%	/	4%	/	1	/	/	/	/	/
CC(C)C[C@H](NC(=O)c1nc[nH]c1C(=O)N[C@@H](CCCCNC(=O)OC(C)(C)C)C(=O)OC(C)(C)C)C(=O)OC(C)(C)C	18µM*	-27%	-11%	?	-11	-9	8.2µM*	-20%	21µM*	12%
O=C(Oc1c(CN2CCOCC2)cc(Cl)c2cccnc12)c1ccccc1Br	3.2µM*	/	-136%	?	-28	-80*	-11%	?	?	1%
CCC1CN(CC(=O)NC(C)CO)Cc2cc(OC)ccc2O1 (centres undefined)	/	/	/	i	/	/	/	/	/	/
Cc1ccc(C)c(S(=O)(=O)c2nnn3c2nc(Nc2ccc(C)c(C)c2)c2ccccc23)c1	1%	3%	-15%	i	-12	/	/	/	/	/
Cc1cc2nn(-c3ccc(F)cc3)nc2cc1N	?	-5%	-23%	i	-10	1	/	/	/	/
COc1ccc2[nH]c3c(c2c1)CCN1C(=O)C(CC(=O)NCC24CC5CC(CC(C5)C2)C4)C[C@H](C(=O)N2CCOCC2)[C@@]31CCC1CCCC1 (some centres undefined)	11µM*	8%	12%	i	-22	-20	4.6µM*	-22%	5.8µM*	19%
Cc1ccnc(NC(=O)CCC2COc3ccccc3O2)c1 (centres undefined)	-27%	4%	-8%	i	-2	-16	/	/	/	/
COc1ccccc1N1CCN(CC(O)COc2ccc(Cl)c(C)c2)CC1 (centres undefined)	-17%	-17%	-31%	i	-23	/	/	/	/	/
CC(C)C[C@H]1CNC(=S)N1CC1CCCN1C[C@H](CC(C)C)N1C[C@H](Cc2ccc(O)cc2)N(CC2CCCCC2)C1=S (some centres undefined)	10µM*	?	11µM*	?	-1	17	?	?	?	?
SMILES	TGFb SMAD3 inh	ATXN2 expr inh	HepG2 tox-1	S2 tox	DRD3 agonist	D3 antag	TGFb CAGA inh	HepG2 tox-2	CCL64 TGFb inh	COP TGFb inh
CCCc1nn2c(C)c(-c3ccccc3)nc2s1	-19%	103%	-34%	i	-20	/	/	/	/	/
Fc1ccccc1NC(=S)NNc1ncc(C(F)(F)F)cc1Cl	?	?	-38%	i	-8	-25	/	/	/	/
Cc1sc2ccccc2[n+]1C	-6%	/	-9%	/	/	/	/	/	/	/
Cc1ccc(S(=O)(=O)N2CCN(C(=O)c3ccccc3Cc3ccccc3)CC2)c(C)c1	11µM*	-31%	-13%	i	15	2	16µM*	?	?	16%
CC(C)(C)c1ccc(S(=O)(=O)N2CCC(c3nc4ccc(Cl)cc4[nH]3)CC2)cc1	20µM*	?	-28%	i	-8	-28	16µM*	?	?	46%
Cc1ccc(NC(=O)c2cc3c(s2)CCCC3)cc1S(=O)(=O)Nc1ccccc1Cl	10µM*	-22%	-8%	i	3	-12	10µM*	?	?	56%
